# WRN helicase inh: blocks human WRN helicase | Potency, µM (series often up to 114 µM), without a hit: top-dose activity change, negative = inhibition, actives largely listed as inhibitors | WRN helicase unwinding, fluorescent forked duplex, kinetic | actives 0.46% (n = 360,000) | Q14191; also: potency is read from the fitted curve at half-maximal effect; % is scaled to controls: 0 for no effect and ±100 for the full control effect; nearly all actives have a fitted effect of over 55% in size
#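 Enzyme (20 nM final) and test compound sit together 15 min at room temperature before substrate addition. Substrate is a single-forked duplex oligonucleotide (100 nM) labelled with fluorophore and quencher, with 2 mM ATP; helicase unwinding raises red fluorescence, read kinetically.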
# POLI inh: blocks human DNA polymerase iota activity. Q9UNA4. Pol iota fluorescent replication assay, 10 min. Potency, µM (titrated, usually from 115 µM), without a hit: at the highest dose activity, negative = inhibition, most hits filed as inhibitors. actives 1% (n = 390,000); also: potency is read from the fitted curve at half-maximal effect
#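 Fluorescent replication assay read twice, at 0 min and 10 min after adding 50 nM (final) substrate. Enzyme (10 nM) and compounds were first incubated 15 min at room temperature; enzyme-free buffer wells were negative controls.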
# PI5P4Ka inh: blocks human PI5P4K alpha kinase activity; actives 1.2% (n = 330,000); PI5P4Kalpha enzyme, ADP-Glo luminescence, 60 min; hits give low values; AID 652105; max response, %; P48426; active = max response of -50% or lower; inconclusive = between -30% and -50%; inactive = -30% or higher; also: value at the top dose of about 77 µM; % is scaled to controls: 0 for no effect and ±100 for the full control effect
# Target sequence (P48426 whole entry, looked up): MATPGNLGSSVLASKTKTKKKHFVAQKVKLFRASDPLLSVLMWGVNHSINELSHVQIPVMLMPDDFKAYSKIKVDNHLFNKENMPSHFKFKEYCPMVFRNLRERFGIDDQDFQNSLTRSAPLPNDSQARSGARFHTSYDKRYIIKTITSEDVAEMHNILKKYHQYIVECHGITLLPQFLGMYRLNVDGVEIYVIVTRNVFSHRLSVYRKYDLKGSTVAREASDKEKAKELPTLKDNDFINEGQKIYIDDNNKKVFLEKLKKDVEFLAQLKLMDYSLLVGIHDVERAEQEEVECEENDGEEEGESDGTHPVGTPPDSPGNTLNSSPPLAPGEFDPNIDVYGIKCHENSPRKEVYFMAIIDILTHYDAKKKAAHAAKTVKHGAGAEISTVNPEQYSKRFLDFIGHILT
#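 Controls without substrate or without enzyme flank wells where PI5P4Kalpha converts substrate using 5 microM ATP (final). Incubation lasts 60 minutes at room temperature; ADP formed is read by ADP-Glo luminescence.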
# Pol kappa inh: DNA polymerase kappa (human) inhibition. Q9UBT6. Potency, µM (titrated, usually from 107 µM), for inactives: at the top dose activity, negative = inhibition, usual class: inhibitors. actives 0.53% (n = 400,000). purified Pol kappa, fluorescent DNA synthesis assay, 10 min; also: potency is read from the fitted curve at half-maximal effect; % is scaled to controls: 0 for no effect and ±100 for the full control effect
#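 10 nM Pol kappa was preincubated with compounds for 15 min at room temperature. Reaction started with 50 nM (final) substrate. Fluorescence read kinetically at 0 and 10 min.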
# Pol beta inh: DNA polymerase beta (human) inhibition | P06746 | Pol beta primer extension/strand displacement, fluorescence kinetic | Potency, µM (top dose mostly 114 µM), inactives show top-dose activity change, negative = inhibition, most hits filed as inhibitors | actives 1.3% (n = 340,000) | AID 485314; also: potency is read from the fitted curve at half-maximal effect; % is scaled to controls: 0 for no effect and ±100 for the full control effect
#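 Values derive from four-parameter Hill fits of normalized kinetic data: reads at 0 and 10 min following addition of 50 nM substrate to 10 nM Pol beta preincubated 15 min with compound.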
# POLH inh: inhibitors of human DNA polymerase eta | recombinant Pol eta, fluorescent DNA replication assay | Potency, µM (highest dose often 114 µM), without a hit: at the top dose activity change, negative = inhibition, hits mostly inhibitors | actives 1.2% (n = 390,000); also: potency is read from the fitted curve at half-maximal effect; % is scaled to controls: 0 for no effect and ±100 for the full control effect
#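 Fluorescent replication assay: 50 nM final substrate added after a 15 min room-temperature compound preincubation with 10 nM enzyme. Signal taken at 0 min and again at 10 min.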
# Starred values were filed as active, the others as inactive; u = inconclusive; x = no result given; [ ] = another dose, or the depositor's remark. The list is not random: actives were taken first. Their share in the collection is about 2.8%. Unless noted, calls follow the shape of the dose curve; as a rule, active = well fitted curve in the direction sought with a large enough effect; inconclusive = small, poorly fitted or top-dose-only effect, or another doubt; inactive = no such curve, though single readings can be large; an effect the other way counts as inactive or inconclusive.
SMILES,WRN helicase inh,POLI inh,PI5P4Ka inh,Pol kappa inh,Pol beta inh,POLH inh
O=C(C#Cc1ccccc1)c1cccc([N+](=O)[O-])c1,17.8µM*,u,4.9,0.8%,-18.7%,-16.4%
O=C(COC(=O)c1ccco1)Nc1nc2ccc([N+](=O)[O-])cc2s1,-6.5%,-10.9%,-53.6*,-17.1%,u,-7.6%
COc1ccccc1/C=C/c1ccnc2ccccc12,x,11.2%,x,-3.4%,x,x
CCOC(=O)c1c(C)sc(-c2c(-c3cccc(Cl)c3)[nH]c3c2c(=O)n(C)c(=O)n3C)c1O,x,79.4µM*,x,-20.8%,-4.6%,x
CC1CCCCC1NC(=O)c1ccc(-n2cncn2)cc1 (stereo not drawn),4.8%,17.9%,4.4,5.4%,x,3.5%
COc1cccc(C(c2c(C)[nH]n(-c3ccccc3)c2=O)c2c(C)[nH]n(-c3ccccc3)c2=O)c1O,-9.6%[11.6 µM],1µM*,-12.6,-18.8%,26.3%,9.4%
COc1cc(/C=C2\C(=O)NN(c3ccc(C)cc3)C2=O)cc([N+](=O)[O-])c1O,u,-11.2%,-53.8*,-26.4%,u,22.4µM*
CN(C)c1ccc(/C=C2\C=Cc3ccccc32)cc1Cl,x,7.9%,x,-14.6%,x,x
O=C(COCc1cc(-c2ccc(F)cc2)on1)Nc1cc(Cl)cc(Cl)c1,x,33.9%,x,-4.8%,0.4%,-20.8%
Cc1cccc(Nc2nnc(SC/C(O)=C(\C#N)c3nc4ccccc4[nH]3)s2)c1,-21.3%[57.1 µM],-5.0%,-54.1*,-17.8%,u,u
CC(C)(C)n1ncc2c(=O)n(Cc3c(F)ccc(F)c3Cl)cnc21,x,7.1%,x,-18.2%,x,x
CCC(=O)Nc1nnc(Sc2ccc(N(C)C)cc2)s1,-29.2%,u,2.4,-8.6%,50.1µM*,-3.9%
COC(=O)[C@]12CCCCC=C1N(Cc1ccccc1)C(=O)[C@H](CC(=O)NCCc1ccccc1OC)C2,0.2%,x,-0.4,x,x,x
Cc1cc(C)n2cnnc2n1,0.9%,14.6%,-0.3,11.4%,-11.2%,-6.3%
Cc1[nH]n(-c2ccccc2)c(=O)c1C(=O)c1ccccc1,-3.7%,u,-2.4,-6.9%,-3.5%,u
OCCNC(=S)Nc1ccc2nsnc2c1,5.8%,20µM*,5.8,-6.5%,0.7%,-17.0%
Cc1ccc(C(=O)NC(C)c2ccc(-n3ccnc3)cc2)o1 (stereo not drawn),-8.7%,41.7%,-4.5,-0.8%,x,-12.6%
COc1ccc(-c2ccc(C(c3c(C)[nH][nH]c3=O)c3c(C)[nH][nH]c3=O)o2)c([N+](=O)[O-])c1,-29.3%,11.2µM*,-1.9,-17.0%,u,-16.6%
Cc1c(Cl)ccc2sc(N3CCN(C(=O)CS(=O)(=O)c4ccccc4)CC3)nc12,x,10.2%,x,-5.7%[60.1 µM],-7.6%,-20.6%
Oc1c(N=Nc2ccc(F)cc2)ccc2ccccc12,-28.8%,51.9%,-0.9,-15.4%,15.4%,-5.1%
COc1cc(/C=C2/C(=O)NN(c3ccccc3)C2=O)cc(Br)c1O,-12.5%,-28.5%,-55.1*,-25.4%,4.4%,-4.0%
Cc1cnc(NC(=O)/C=C/c2ccc(Br)o2)s1,-5.3%,76.7%,3.3,-16.7%,u,u
CCC(=O)Nc1cccc(C(=O)/C=C/c2cc(Br)ccc2OC)c1,-8.7%[11.6 µM],56.2µM*,13.2,-8.3%,2.9%,u
O=C(Nc1ccc(S(=O)(=O)Nc2ncccn2)cc1)c1ccc(S(=O)(=O)N2CCCC2)cc1,4.7%,15.6%,-14.4,3.4%,-24.9%,-4.4%
COc1ccc(/C=C2/C(=O)N(c3nc4ccccc4s3)N=C2CSc2ccc(Cl)cc2)cc1,-16.2%,-15.9%,-71.7*,-17.2%,u,u
O=C(COc1ccc2oc(-c3ccccc3)cc(=O)c2c1)NCc1ccco1,u,u,-13.9,-16.9%,22.4µM*,u

# Compound activity: PubChem BioAssay, National Center for Advancing Translational Sciences (NCATS)
